{"source": "the supplement of paper PMC4954754", "note": "± gives the uncertainty stated by the source.", "data": [{"system": "HEK293T-Rex XBP1-RLuc", "test": "XBP1-RLuc splicing reporter activation, triplicate, relative to 500 nM thapsigargin (% of thapsigargin); higher = stronger IRE1/XBP1s reporter activation", "settings": "6.8 µM; 18 h; screen: confirmation", "experimental": "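HEK293T-Rex cells stably expressing the ERSE-firefly luciferase (BiP promoter, ATF6-preferring) or XBP1-splicing Renilla luciferase (IRE1/XBP1s) reporter, 1536-well plates, compound at 6.8 µM for 18 hr at 37 °C; luminescence read […] and expressed as % activation = 100*(compound - median DMSO)/(median 500 nM thapsigargin - median DMSO). Primary screen was single-pass; confirmation screen in triplicate (mean ± SD).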", "values": [{"compound": "CCOc1ccc(NC(=O)c2cccc(F)c2)c([N+](=O)[O-])c1", "XBP1-RLuc splicing reporter activation": "1.77 ± 2.1"}, {"compound": "CC(C)CNC(=O)c1cc(-c2ccc(F)cc2)no1", "XBP1-RLuc splicing reporter activation": "4.97 ± 1.2"}, {"compound": "O=C(N/N=C/c1ccc(Cl)cc1Cl)c1ccc(O)c(O)c1", "XBP1-RLuc splicing reporter activation": "10.6 ± 0.64"}, {"compound": "O=[N+]([O-])c1ccc(N/N=C/c2ccccc2O)cc1", "XBP1-RLuc splicing reporter activation": "2.37 ± 0.96"}, {"compound": "COc1ccc(/C=C/c2ccc3cccc(OC(C)=O)c3n2)cc1OC(C)=O", "XBP1-RLuc splicing reporter activation": "6.25 ± 0.81"}, {"compound": "CCCCNC(=O)c1cc(-c2cccs2)on1", "XBP1-RLuc splicing reporter activation": "9.51 ± 1.7"}, {"compound": "CC(=O)Oc1ccc2cc(NC(=O)c3ccc(C)cc3)c(=O)oc2c1", "XBP1-RLuc splicing reporter activation": "12.1 ± 1.8"}, {"compound": "NN1C(=O)/C(=C/c2ccc(O)c(O)c2)SC1=S", "XBP1-RLuc splicing reporter activation": "16.7 ± 0.56"}, {"compound": "CC(=O)N1CCc2c([nH]c3ccccc23)C12CCN(CCCOc1ccccc1)CC2", "XBP1-RLuc splicing reporter activation": "65.9 ± 4"}, {"compound": "N#CC1=C(N)Oc2c(ccc3ccccc23)C1c1ccccc1", "note": "(stereo unspecified)", "XBP1-RLuc splicing reporter activation": "14.2 ± 1.1"}, {"compound": "Cn1c(-c2cccc(Cl)c2)cnc1NC(=O)c1ccccc1", "XBP1-RLuc splicing reporter activation": "2.86 ± 0.72"}, {"compound": "Cc1ccc2nc(NC(=O)c3cccc4ccccc34)sc2c1", "XBP1-RLuc splicing reporter activation": "4.94 ± 1.5"}, {"compound": "O=C(N/N=C\\C(Br)=C\\c1ccccc1)c1n[nH]c2c1CCCC2", "XBP1-RLuc splicing reporter activation": "7.86 ± 1.6"}, {"compound": "COC(=O)c1ccc2c(COC(C)=O)c(OC(C)=O)ccc2c1COC(C)=O", "XBP1-RLuc splicing reporter activation": "24.5 ± 2.2"}, {"compound": "COc1cccc(/C=N/NC(=O)c2n[nH]c3c2CCCC3)c1", "XBP1-RLuc splicing reporter activation": "2.73 ± 0.56"}, {"compound": "O=C(COC(=O)c1ccc(O)c(O)c1)Nc1nc(-c2ccccc2)cs1", "XBP1-RLuc splicing reporter activation": "18.6 ± 3.9"}]}]}
